A number with no mark means an inactive call. The source made the active and inactive calls. Cut-off read from the data, not from the text of the source, unless noted: active = inhibition above about 28%; inactive = the rest.
Key:
[1] = biological target: Nuclear receptor coactivator 1 (Homo sapiens) (UniProt Q15788); experiment: SRC1 coactivator transcriptional activity inhibitors, confirmation, cell-based, luminescence, quadruplicate (AID 588820;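 active = mean inhibition above 46.68%, the untreated control wells mean plus 3 SD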;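 note: 0% = DMSO wells and 100% = gossypol 36 µM treated wells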); details: HEK293 GAL4-SRC1 luciferase reporter, at 3.6 µM, stronger effect = higher value
Nuclear receptor coactivator 1 (Homo sapiens), sequence (Q15788 whole entry, looked up, the tested form may be a part): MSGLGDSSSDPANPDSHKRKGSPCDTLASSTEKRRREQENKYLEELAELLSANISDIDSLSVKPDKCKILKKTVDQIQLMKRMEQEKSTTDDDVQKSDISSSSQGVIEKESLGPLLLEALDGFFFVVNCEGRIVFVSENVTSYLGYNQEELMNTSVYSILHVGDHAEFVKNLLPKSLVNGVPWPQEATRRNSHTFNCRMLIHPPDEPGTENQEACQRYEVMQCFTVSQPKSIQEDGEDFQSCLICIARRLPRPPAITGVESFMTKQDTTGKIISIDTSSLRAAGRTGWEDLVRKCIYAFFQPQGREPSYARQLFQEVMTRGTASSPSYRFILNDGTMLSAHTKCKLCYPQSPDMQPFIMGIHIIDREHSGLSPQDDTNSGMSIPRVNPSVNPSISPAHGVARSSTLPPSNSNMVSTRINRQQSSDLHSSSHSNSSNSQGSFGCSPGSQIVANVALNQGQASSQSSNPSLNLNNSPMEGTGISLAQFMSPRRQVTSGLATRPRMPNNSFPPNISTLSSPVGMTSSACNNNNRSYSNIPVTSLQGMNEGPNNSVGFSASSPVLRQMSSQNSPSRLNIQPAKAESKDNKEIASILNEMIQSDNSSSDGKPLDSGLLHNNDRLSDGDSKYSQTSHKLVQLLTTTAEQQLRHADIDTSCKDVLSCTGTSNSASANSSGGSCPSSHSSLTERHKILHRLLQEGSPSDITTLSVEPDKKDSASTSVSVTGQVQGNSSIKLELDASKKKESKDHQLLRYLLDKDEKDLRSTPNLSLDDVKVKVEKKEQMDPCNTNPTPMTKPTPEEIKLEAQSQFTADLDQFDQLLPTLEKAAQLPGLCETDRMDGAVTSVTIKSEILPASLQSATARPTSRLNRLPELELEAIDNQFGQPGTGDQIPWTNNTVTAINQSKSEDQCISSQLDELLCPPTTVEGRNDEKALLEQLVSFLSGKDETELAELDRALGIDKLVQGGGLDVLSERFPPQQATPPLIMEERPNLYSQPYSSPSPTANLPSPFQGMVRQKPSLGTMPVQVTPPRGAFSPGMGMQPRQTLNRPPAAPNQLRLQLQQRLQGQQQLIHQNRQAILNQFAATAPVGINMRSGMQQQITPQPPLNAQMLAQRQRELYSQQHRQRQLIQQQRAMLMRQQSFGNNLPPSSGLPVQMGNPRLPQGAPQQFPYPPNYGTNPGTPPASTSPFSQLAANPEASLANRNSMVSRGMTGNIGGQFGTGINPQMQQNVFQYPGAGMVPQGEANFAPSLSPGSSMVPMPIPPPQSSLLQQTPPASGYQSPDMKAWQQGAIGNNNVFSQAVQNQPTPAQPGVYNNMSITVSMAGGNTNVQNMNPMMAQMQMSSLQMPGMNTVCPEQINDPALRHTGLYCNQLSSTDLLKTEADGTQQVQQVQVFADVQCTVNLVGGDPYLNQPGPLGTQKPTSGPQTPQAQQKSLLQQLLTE

[2] = VP16 transactivation inhibitors, counter-screen for SRC1 inhibitor project, cell-based, luminescence, high throughput (AID 588824; in the data active = inhibition above about 25%); details: cell-based VP16 transactivation luciferase luminescence; at 3.6 µM; stronger effect = higher value
[3] = StAR promoter reporter inhibitors, counter-screen for LRH-1 inverse agonist project, cell-based, luminescence, high throughput (AID 651611); details: StAR promoter luciferase reporter counterscreen, at 3.6 µM, stronger effect = higher value
[4] = biological target: Nuclear receptor subfamily 5 group A member 2 (Homo sapiens) (UniProt O00482); experiment: LRH-1 (NR5A2) inverse agonists, retest, confirmation, cell-based, luminescence (AID 651613; in the data active = inhibition above about 42%;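 note: HEK293T cells co-transfected with LRH-1 and StAR promoter luciferase reporter; 0% = vehicle wells and 100% = parental cells lacking receptor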); details: cell-based LRH-1 luciferase reporter, inverse agonism; at 3.6 µM; stronger effect = higher value
Nuclear receptor subfamily 5 group A member 2 (Homo sapiens), sequence (O00482 whole entry, looked up): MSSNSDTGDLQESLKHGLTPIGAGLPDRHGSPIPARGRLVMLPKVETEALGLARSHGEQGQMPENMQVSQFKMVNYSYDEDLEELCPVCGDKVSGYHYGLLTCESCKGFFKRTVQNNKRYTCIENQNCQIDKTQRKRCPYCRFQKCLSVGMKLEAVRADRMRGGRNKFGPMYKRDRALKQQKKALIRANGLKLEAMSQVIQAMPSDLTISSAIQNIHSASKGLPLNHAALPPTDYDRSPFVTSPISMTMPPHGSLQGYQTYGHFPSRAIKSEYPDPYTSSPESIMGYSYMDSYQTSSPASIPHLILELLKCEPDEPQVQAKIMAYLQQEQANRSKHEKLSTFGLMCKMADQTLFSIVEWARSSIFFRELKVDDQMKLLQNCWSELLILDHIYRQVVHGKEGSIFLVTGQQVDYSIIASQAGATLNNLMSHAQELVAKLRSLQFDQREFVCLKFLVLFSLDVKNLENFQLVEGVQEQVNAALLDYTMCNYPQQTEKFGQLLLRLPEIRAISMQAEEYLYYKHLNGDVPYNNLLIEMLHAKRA

[5] = biological target: Steroidogenic factor 1 (Homo sapiens) (UniProt Q13285); experiment: SF1 (NR5A1) inverse agonists, counter-screen for LRH-1 inverse agonist project, cell-based, luminescence, high throughput (AID 651614; in the data active = inhibition above about 44%;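 note: cells cotransfected with StAR promoter reporter and SF1 expression vector; 0% = vehicle on cells with receptor and 100% = vehicle on cells lacking receptor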); details: cell-based SF1 luciferase reporter, at 3.6 µM, stronger effect = higher value
Steroidogenic factor 1 (Homo sapiens), sequence (Q13285 whole entry, looked up, the tested form may be a part): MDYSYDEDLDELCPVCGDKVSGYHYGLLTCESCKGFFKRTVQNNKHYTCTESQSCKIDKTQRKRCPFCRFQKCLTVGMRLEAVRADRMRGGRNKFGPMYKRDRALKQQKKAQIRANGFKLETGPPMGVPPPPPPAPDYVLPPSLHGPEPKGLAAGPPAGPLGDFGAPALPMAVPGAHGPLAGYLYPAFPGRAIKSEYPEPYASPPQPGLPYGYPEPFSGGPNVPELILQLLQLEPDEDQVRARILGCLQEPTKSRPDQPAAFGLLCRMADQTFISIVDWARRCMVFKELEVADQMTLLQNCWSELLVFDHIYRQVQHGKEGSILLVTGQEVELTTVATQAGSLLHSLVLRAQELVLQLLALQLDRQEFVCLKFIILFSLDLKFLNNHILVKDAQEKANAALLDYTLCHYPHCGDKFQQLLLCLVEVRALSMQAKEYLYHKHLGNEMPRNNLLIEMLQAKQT

[6] = VP16 transactivation reporter inhibitors, counter-screen for LRH-1 inverse agonist project, cell-based, luminescence, high throughput (AID 651615; in the data active = inhibition above about 33%); details: Gal4-VP16 luciferase reporter cells, at 3.6 µM, stronger effect = higher value

| Structure (SMILES) | inhibition [1] | inhibition [2] | inhibition [3] | inhibition [4] | inhibition [5] | inhibition [6] |
| --- | --- | --- | --- | --- | --- | --- |
| CCN(CC(=O)Nc1ccc(NC(C)=O)cc1)C(=O)C1(c2ccc(Cl)cc2)CCC1 | 16.1% | 9.61% | -2.92% | 40.1% | 27.4% | 11.8% |
| O=C(N/N=C/c1ccc(O)cc1)c1ccc(COc2cc(Cl)ccc2Cl)o1 | -2.22% | 30.3% (active) | 22.3% | 42.3% (active) | 47.1% (active) | 57.9% (active) |
| Cc1ccc2c(c1)c(/C=C/c1cc[n+](C)cc1)c(C)n2C | 32.9% | 57.1% (active) | 59.6% (active) | 91.4% (active) | 81.1% (active) | 80% (active) |
| CC(=O)Nc1ccc(Nc2c3ccccc3nc3ccccc23)cc1 | 22.8% | 39.4% (active) | 62.5% (active) | 106% (active) | 69.6% (active) | 72.8% (active) |
| CC1(c2ccc3ccccc3c2)NC(=O)N(CC(=O)N2CCN(Cc3ccccc3)CC2)C1=O (stereo not given) | -20.6% | 37.1% (active) | 12.2% | 55.8% (active) | 58% (active) | 48.8% (active) |
| COc1ccc(NC(=O)C2Cc3c(-c4cccc(C(C)=O)c4)ccnc3O2)cc1OC (stereo not given) | -17.4% | 19.6% | 44% (active) | 59% (active) | 72% (active) | 48.8% (active) |
| CC(=NNC(=S)N1CCCCC1)c1ccccn1 | 36.5% | 61.5% (active) | 70.5% (active) | 95.3% (active) | 82.2% (active) | 52.6% (active) |
| COc1cc2c(oc(=O)c3cc(C)cc(OC)c32)c2c(C3OC(C)C(O)C(C)(O)C3O)ccc(O)c12 (stereo not given) | -62.6% | 64.9% (active) | 50.6% (active) | 93.8% (active) | 75.5% (active) | 94% (active) |
| COc1ccc(NC(=O)C2Cc3c(-c4ccc5c(c4)OCO5)ccnc3O2)cc1OC (stereo not given) | 0.9% | 34% (active) | 27.9% (active) | 53.5% (active) | 61.1% (active) | 43.5% (active) |
| COCCn1c(SCCCC(=O)c2ccc(Br)cc2)nnc1-c1ccncc1 | -2.26% | 25.2% | 6.33% | 44.3% (active) | 46% (active) | 44.7% (active) |

From PubChem BioAssay
